# Most compounds without a hit are left out; they make up all but 5.5% or so of the library.
# Giardia kill: Giardia lamblia killing. Giardia lamblia trophozoite viability. activity change, % at 7.66 µM, hits read low. 0.15% of 340,000 active. AID 540267; in the data active means activity change below about -80%; inconclusive means between about -30% and that limit;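 further: parasites exposed to compound for two days anaerobically before the ATP read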
#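 Anaerobic 48 hrs incubation at 37 deg C of 100 trophozoites/well with test compounds; ATPLite 1-Step luminescence, 15-30 min RT, reports cellular ATP as viability.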
# Sfp inh: inhibitors of Bacillus subtilis Sfp phosphopantetheinyl transferase; Q9F4F7; Biochemical Sfp PPTase activity, qHTS; Potency, µM, for inactives: largest response in the series, negative = inhibition, usual class: inhibitors; 3.5% of 310,000 active;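 further: the enzyme is Sfp with the accession as filed and its product quenches rhodamine fluorescence; potency means the concentration at half of the fitted maximal effect; 0% = enzyme reaction without inhibitor and -100% = no enzyme wells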
#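 Step 1, compound plus 15 nM Sfp-PPTase, 15 min, room temperature. Step 2, add rhodamine-CoA (5 uM) and BHQ-2-YbbR (12.5 uM). Step 3, read 525/598 nm fluorescence at 0 and 30 min.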
# ELG1 DNA repair: ELG1-dependent DNA repair inhibition; HEK293T ELG1-luciferase reporter, luminescence, 16 h; DNA damage induced by 5-fluorouridine; Potency, µM (highest dose often 46.1 µM), inactives show at the top dose activity change, negative = inhibition, hits mostly inhibitors; 2.3% of 330,000 active; further: potency means the concentration at half of the fitted maximal effect; nearly all actives have a fitted effect of over 55% in size
#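 Reporter activity after DNA damage by 5-fluorouridine is monitored. Compound-treated cells incubate 16 hr at 37 °C, then ONE-Glo is added for 30 min before luminescence reading.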
# Coupling enz: coupling enzyme interference in Giardia aldolase counter-screen; coupling enzyme system counterscreen, AmpLite Red fluorescence; activity change, negative = inhibition, % at 58.2 µM, hits read low; 0.67% of 290,000 active; AID 2472; in the data active means activity change below about -30%
#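 First, compound is pin-transferred into glyceraldehyde-3-phosphate coupling-enzyme reagent at 57.5 uM final and held 10 min at RT. Next, substrate, coupling system and AmpLite Red are added. After 20 min RT, fluorescence (525/598 nm) is read.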
# * = called active by the depositor; ? = inconclusive; . = not tested or not shown; ! = repeats disagree. Unless noted, the call rests on the fitted dose curve; in most records, active means well fitted curve in the direction sought with a large enough effect; inconclusive means small, poorly fitted or top-dose-only effect, or another doubt; inactive means no such curve, though single readings can be large; an effect the other way counts as inactive or inconclusive. Unless noted, on the % scale 0 is the no-effect control and ±100 the full control effect.
SMILES,Giardia kill,Sfp inh,ELG1 DNA repair,Coupling enz
C(=N\Nc1nc2ccccc2[nH]1)/c1ccc2c(c1)OCCO2,-14,25µM*,?,2
COc1ccc(-c2c[n+]3c(n2-c2ccc(C)cc2)CCCCC3)cc1,5,6%,0.92µM*,3
CN(Cc1ccccc1Cl)C(=O)CCNC(=O)c1ccco1,8,.,0%,.
CCC1=C2CC[C@H]3C(=O)NC(=O)[C@H]3[C@H]2[C@@]2(C)C(=NCCOC)OC(=O)N2C1=O,.,0%,.,-1
O=C(c1ccc(Cl)cc1)N1CCC(C(=O)N2CCN(c3ncccn3)CC2)CC1,-5,.,-19%,.
CC(=O)c1c(N=CN(C)C)nc(C)nc1-c1ccccc1,-7,15%,-2%,0
Cc1sc(NC(=O)CN2CCN(c3ccccn3)CC2)c(C#N)c1C,44,-6%,12µM*,-1
O=CNc1c(Br)cc2c(c1Br)Cc1cc(Br)ccc1-2,5,.,.,.
CN1CCc2c(sc(N)c2C(=O)c2ccc(Cl)cc2)C1,8,-9%,18%,1
COC(=O)c1ccc(OC)c(CN2CCCN(Cc3ccc(F)cc3)S2(=O)=O)c1,1,4%,13µM*,-31*
CCN1/C(=C2/SC(=S)NC2=O)Sc2ccccc21,-10,-29%,10%,-2
COc1ccccc1C1OC2=C(Nc3ccc([N+](=O)[O-])cc3N2)C1=O (configuration not stated),?,11%,23µM*,-2
N#Cc1ccccc1CSc1nc(N)cc(N)n1,12,-3%,-1%,-1
O=C(/C=C/c1cccc([N+](=O)[O-])c1)NC(=S)Nc1ccccc1C(=O)O,.,40µM*,13%,-14
CC1(C)Cc2c(c(-c3ccco3)nc3sc4c(NCCCO)ncnc4c23)CO1,-8,7.9µM*,13µM*,-3
CC(NCc1ccc(S(N)(=O)=O)cc1)C(=O)Nc1ccc([N+](=O)[O-])cc1Cl (configuration not stated),-29,-5%,23µM*,1
CCOc1ccc(CCNC(=O)c2cc3c(C)nccc3[nH]c2=O)cc1OCC,38,8%,21µM*,-1
COc1cccc(F)c1C(C[N+](=O)[O-])c1c(N)n(C)c(=O)n(C)c1=O (configuration not stated),-21,-3%,18µM*,-1
O=C(O)c1ccc2c(c1)C(=O)/C(=C/c1ccccc1)C2=O,10,-1%,0%,-1
CCOc1ccccc1Nc1ncnc2ccc(Br)cc12,-8,-2%,0%,-2
COc1ccc(N2CCN(C(=O)CCCn3c(=S)[nH]c4cc5c(cc4c3=O)OCO5)CC2)cc1,4,18%,21µM*,2
Cc1c(C(=O)N2CCCC2)oc2c1-c1[nH]ncc1CC2,2,?,?,-49*
CCN(CC)CCCNC(=S)N(Cc1cccs1)Cc1cc2cc3c(cc2[nH]c1=O)OCCO3,1,-6%,25%,1
CC(Oc1ccc(F)cc1)C(=O)Nc1cccc(-c2nn[nH]n2)c1 (configuration not stated),-16,32µM*,-6%,7
Cc1cc(O)c(C(C)C)cc1N=Cc1ccccc1O,-4,14µM*,5%,-51*
SMILES,Giardia kill,Sfp inh,ELG1 DNA repair,Coupling enz
Cc1nc(N2CCOCC2)c2nc(-c3ccccc3)n(CCN3CCCC3)c2n1,.,-2%,.,1
Cc1ccc(C(=O)NCCCn2ccnc2)cc1[N+](=O)[O-],-17,-6%,?,-1
CN(C)/C=C1\C(=O)Nc2ccccc21,-24,10%,-1%,0
Cc1ccc(S(=O)(=O)/N=C2\C=C(NS(=O)(=O)c3ccccc3)C(=O)c3ccccc32)cc1,-1,.,.,.
COc1ccc2ccccc2c1C1CC(=O)N2CN(C)CSC2=C1C#N (configuration not stated),4,7.9µM*,-8%,-7
CCOC(=O)C1=C(C)NC(C)=C(C(=O)OCC)C1C(=O)OCC(=O)NCc1ccco1,14,.,10µM*,.
CC(=O)c1cccc(NC(=O)c2ccoc2C)c1,7,-4%,8%,0
O=S(=O)(Nc1cccc2cccnc12)c1ccccc1O,.,12%,.,-37*
CCC(=O)N1CCN(c2nc3ccc(Br)cc3s2)CC1,20,7%,?,4
Cn1c(=O)c(NC2CCCCC2)c2c3c(cccc31)C(=O)c1ccccc1-2,9,-25%,18µM*,2

# Source: PubChem BioAssay
